Out of some 2,100 compounds screened, about 300 (14%) were called active. About 2% were inconclusive and are not listed.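 How the source made its calls: active means every replicate test run called active, with the signal falling and half-maximal concentration within twice the top valid dose; inconclusive means the replicate test runs disagree in their calls; inactive means every test run inactive, including effects in the opposite direction.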 Only a sample is shown. Measured potencies and affinities stand elsewhere.
experiment: reduced cellular PGC1a acetyl-lysine signal – cell-based, cherry-picked samples, dose response (AID 720514); settings: U2OS PGC1a acetylation, AlphaLISA, overnight; series mostly up to 19.5 µM; activity change, negative = inhibition: at the top concentration;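 further: 0% = neutral control wells and -100% = positive control wells; actives lower the acetylation signal so they count as inhibitors of PGC1a acetylation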

Activity change, negative = inhibition, inactive:
C[n+]1c2n(c3ccccc31)N=C(c1cc(C(C)(C)C)c(O)c(C(C)(C)C)c1)CS2 119%
COc1ccc([N+](=O)[O-])cc1NCc1ccccc1 131% [at 10 µM]
Cc1cc(C)c2c(-n3cccc3)c(C(=O)NNS(=O)(=O)c3ccc(F)cc3)sc2n1 109%
CCOC(=O)C1=CC[C@@H](c2ccccc2)N(S(=O)(=O)c2ccc(C)cc2)[C@H]1c1ccc(CC)cc1 153% [at 10 µM]
CCN(CC)c1ccc(NC(=O)c2cc(OC)cc(OC)c2)c(C)c1 58.6%
CCOC(=O)c1ccc(NC(=O)N2CCc3ccccc3C2)cc1 223% [at 10 µM]
CC1(Cc2ccc(Cl)cc2)C(=O)Nc2c(Cl)ccc(Cl)c21 (stereo unspecified) 87.1%
Cc1ccc(OCC(=O)N2CC(C)OC(C)C2)c([N+](=O)[O-])n1 (stereo unspecified) 44.5% [at 10 µM]
CCOC(=O)C(C)n1cnc2c(nnn2-c2ccc(C)cc2)c1=O (stereo unspecified) 43%
COc1ccc2nc3c(cc2c1)c(NC(=O)c1cccs1)nn3CC(C)C 83% [at 10 µM]
O=C(NCc1ccccc1)C(c1ccccc1)N(C(=O)c1csnn1)c1ccc(F)cc1 (stereo unspecified) 84.8%
O=C(Nc1ccc(Nc2ccncc2)cc1)c1ccc([N+](=O)[O-])cc1 65.5% [at 10 µM]
CO[C@@H]1CN(C)C(=O)c2cc(NC(=O)c3ccc(Oc4ccccc4)cc3)ccc2OC[C@@H](C)NC[C@@H]1C 62.6%
CCC(=O)N1C[C@H](C)[C@@H](OC)CN(C)C(=O)c2ccc(NC(=O)Nc3ccccc3)cc2OC[C@@H]1C 29.8%
CCC(=O)Nc1ccc2c(c1)OC[C@@H](C)N(C(=O)c1cnccn1)C[C@H](C)[C@H](OC)CN(C)C2=O 30.5%
CCOC(=O)C1(N(CC)CC)Sc2cc(C)ccc2NC1=O (stereo unspecified) 115%
CC(=O)Nc1sc2c(c1-c1nc3ccccc3s1)CN(C(C)C)CC2 174%
C[C@@H]1CN([C@H](C)CO)C(=O)CCCn2nncc2CO[C@H]1CN(C)C(=O)C1CC1 49.1%
O=C(Cc1ccccc1)Nc1ccc(NC(=O)c2ccco2)nc1 95.1% [at 10 µM]
CC(=O)C1=CCC(c2cccc3ccccc23)N(S(=O)(=O)c2ccc(C)cc2)C1 (stereo unspecified) 37.8%
CCOC(=O)N1CCN(C(=O)C(NS(=O)(=O)c2cccc3nsnc23)c2ccccc2)CC1 (stereo unspecified) 46%
Cc1cccc(CS(=O)(=O)c2ncc(Cl)c(C(=O)Nc3ccc(F)cc3)n2)c1 41% [at 10 µM]
O=C(COC(=O)c1ccco1)NCc1ccc2c(c1)OCO2 35.4%
COc1ccc(C2CC(=O)N(C)c3ccccc3S2)cc1 (stereo unspecified) 72.4%
CC1(C)CCCN(C(=O)N2c3ccccc3Sc3ccccc32)C1 99.6% [at 10 µM]
Cc1ccc(S(=O)(=O)CCSC(=N)N)cc1 87.2%
CC1CC1C(=O)OCC(=O)NCc1ccc(Cl)cc1 (stereo unspecified) 43.3%
CC(=O)c1ccc(NC(=O)CSCC(=O)Nc2ccc3ccccc3c2)cc1 32.2%
O=C(NCc1ccco1)c1scc2c1OCCO2 30.4%
COc1ccc(CC(=O)OCC(=O)NCc2ccco2)cc1 64.8%
CC1CCCCN1C(=O)/C(=C\c1ccccc1)c1ccccc1 (stereo unspecified) 26.4%
CCSc1ccc(NC(=O)c2cccnc2)cc1 210%
CCS(=O)(=O)N[C@H]1C=C[C@H](CC(=O)N2CCCCC2)O[C@H]1CO 46.5%
CC(=O)N(C)C[C@H]1Oc2cc(-c3ccc(C#N)cc3)ccc2S(=O)(=O)N([C@@H](C)CO)C[C@@H]1C 25.3%
C[C@H]1CN([C@@H](C)CO)S(=O)(=O)c2ccc(-c3cncnc3)cc2O[C@H]1CN(C)C(=O)CN(C)C 47.6% [at 10 µM]
COc1ccc(S(=O)(=O)Nc2ccc3c(c2)C(=O)N([C@@H](C)CO)C[C@@H](C)[C@H](CN(C)S(=O)(=O)c2ccc(Cl)cc2)OCCCC[C@H](C)O3)cc1 38.2% [at 10 µM]
COc1cc(CN2CC3(CCN(S(=O)(=O)c4cccs4)CC3)c3c(n(C)c4cc(OC)ccc34)[C@H]2CO)cc(OC)c1 49.9%
O=S(=O)(c1cccc(F)c1)N1CCN(Cc2cc3c(cc2Br)OCCO3)CC1 201%
Cc1ccc(-n2cccn2)c(CN2CCCC(C(=O)c3sccc3C)C2)c1 (stereo unspecified) 61.7%
CCCNC(=O)[C@H]1[C@H](CO)[C@H]2Cn3c(ccc(-c4ccccc4)c3=O)[C@H]2N1C(=O)C1CC1 37.3%
Cc1cc2c(cc1S(=O)(=O)N1CCc3ccccc31)NC(=O)CO2 75.4%
CCOc1ccccc1N(C)C(=O)C1CCN(S(=O)(=O)c2cccc3nonc23)CC1 65.8%
CCOC(=O)C1=CC[C@@H](c2ccc([N+](=O)[O-])cc2)N(S(=O)(=O)c2ccc(C)cc2)[C@H]1c1ccccc1 59.6% [at 10 µM]
Cc1ccc(-c2nnc(N3CCN(C(=O)COc4ccccc4)CC3)c3ccccc23)cc1 63.9%
CN1/C(=C\C(=O)c2cccc(S(=O)(=O)N3CCCCC3)c2)C(C)(C)c2ccccc21 45.8%
CCOc1ccccc1CN1CCN(C2CCC2)CC1CCO (stereo unspecified) 49.6%
CC(=O)c1cccc(N(C(=O)Cn2nnc3ccccc32)C(C(=O)NCc2ccccc2)c2ccccn2)c1 (stereo unspecified) 95.9%
COc1ccc(-c2nc(N)c(C#N)c(-c3cccnc3)c2C)cc1 159%
COc1ccc(OC)c(NC(=O)CSc2nnc(-c3cccnc3)s2)c1 252%
CCCOc1ccc(C(=O)Nc2cccnc2)cc1 133% [at 10 µM]
CCOC(=O)c1c(-c2ccc(C)cc2C)csc1NC(=O)CSc1nnnn1C 60.1%
CCOC(=O)c1oc2ccc(S(=O)(=O)N3CCC(C)CC3)cc2c1C 48.1%
O=C(CCCn1c(=O)[nH]c2cc(Cl)ccc2c1=O)NCCC1=CCCCC1 27.5%
C[C@@H]1CN([C@H](C)CO)C(=O)c2c(c3ccccc3n2C)-c2ccccc2CO[C@@H]1CN(C)C(=O)Nc1ccccc1C(F)(F)F 267%
COc1cc(OC)c2c(-c3cccc(-c4cccc(C)c4)c3)cc(=O)oc2c1 120% [at 10 µM]
COc1ccc(CCNC(=O)c2cc(-c3ccco3)on2)cc1OC 99.9% [at 10 µM]
O=C1OC(Oc2ccc(Br)cc2)(c2ccccc2)c2ccccc21 (stereo unspecified) 149%
CC(=O)c1ccc(NC(=O)N2CCc3ccccc3C2)cc1 225%
CC(=O)c1cccc(N(C(=O)c2cnccn2)C(C(=O)NCc2ccccc2)c2ccco2)c1 (stereo unspecified) 69.2%
C[C@H]1CN([C@@H](C)CO)C(=O)c2cccc(NC(=O)c3cnccn3)c2O[C@H]1CN(C)Cc1ccc(C(=O)Nc2ccccc2N)cc1 369% [at 21 µM]
C[C@@H]1CN([C@@H](C)CO)C(=O)c2cccc(NC(=O)c3ccc(-c4nccs4)cc3)c2O[C@@H]1CN(C)C(=O)Nc1ccc(C(F)(F)F)cc1 10.9%
C[C@@H]1CN([C@@H](C)CO)C(=O)Cc2cc(NC(=O)Cc3ccccc3)ccc2O[C@H]1CN(C)C(=O)Nc1ccccc1 34.5%
C[C@H]1CN([C@@H](C)CO)C(=O)c2cccc(NC(=O)Nc3cccc4ccccc34)c2O[C@H]1CN(C)Cc1ccc(C(=O)Nc2ccccc2N)cc1 270%
C[C@H](CO)N1C[C@H](C)[C@@H](CN(C)Cc2ccc3c(c2)OCO3)Oc2ccc(NC(=O)Nc3ccc4c(c3)OCO4)cc2CC1=O 44.8%
Cc1cc(Cn2nc(C(=O)NCc3cccc(C(F)(F)F)c3)cc2-c2ccccc2)on1 84.2%
C[C@@H]1CN([C@@H](C)CO)C(=O)c2c(c3ccccc3n2C)-c2ccccc2CO[C@@H]1CN(C)C(=O)Nc1cccc(C(F)(F)F)c1 90.9%
C=C/C=C/[C@@H]1C(=C)CN2[C@H]1[C@H](Cc1ccccc1)OC(=O)[C@@H]2Cc1ccccc1 59.2%
O=C(NCCC(c1ccccc1)c1ccccc1)c1ccc(Br)o1 108%
CC(C)[C@H](C)NC(=O)N(C)C[C@H]1OCc2ccccc2-c2c(n(C)c3ccccc23)C(=O)N([C@H](C)CO)C[C@H]1C 87.6%
COc1ccc2c(c1)CCc1c(C(=O)NCCCn3ccnc3)noc1-2 42.4%
Cc1ccc(S(=O)(=O)N[C@@H]2C=C[C@H](CC(=O)NCCN3CCCCC3)O[C@@H]2CO)cc1 48.1%
CCCCC(=O)Nc1ccc(C(=O)NCCCn2ccnc2)cc1 343%
OC[C@H]1O[C@@H](n2cnc3c(NCc4ccco4)ncnc32)[C@H](O)[C@@H]1O 67%
O=C(Nc1ccccc1F)N1CCCCN2[C@H](CO)[C@H](c3ccc(C#Cc4ccccc4)cc3)[C@H]2C1 8.04%
O=C(Nc1ccc(F)cc1)N1CCN(c2nc3ccccc3s2)CC1 99.3%
O=C(Nc1ccc(F)cc1)N1CCCCN2[C@@H](CO)[C@@H](c3ccc(C#Cc4ccccc4)cc3)[C@@H]2C1 32.9% [at 10 µM]
O=c1[nH]nc(SCCS(=O)(=O)c2ccc(F)cc2)n1-c1ccccc1 64.8%
Cc1cc(C)cc(N(CC(=O)NC2CC3CCC2C3)S(C)(=O)=O)c1 (stereo unspecified) 52.8%
O=C(CN1CCC(N2CCCCC2)CC1)N1CCCc2ccccc21 75.2%
CCCc1cc2c(cc1N(C)S(=O)(=O)c1ccccc1)OCO2 70.3%
Cc1ccc(NC(=O)CN2CCC(NC(=O)Cc3ccccc3)CC2)c(C)c1 132%
O=C(Nc1ccccc1-c1ccccc1)NC1CC2CCCC(C1)N2Cc1ccc(F)cc1 (stereo unspecified) 51.3%
Cc1nn2c(NCCCN3CCOCC3)c3c(nc2c1-c1ccccc1)CCC3 73.2%
COC(=O)c1cc2ccsc2n1CC(=O)Nc1cc(Cl)ccc1OC 77.8%
O=C(Cn1nc(C(=O)O)c2ccccc2c1=O)Nc1cccc(Br)c1 25.1%
Cc1ccc(/C(N)=N/OC(=O)c2ccco2)cc1 305%
CCCCN(CCCC)S(=O)(=O)c1ccc2oc(C(=O)N3CCOCC3)c(C)c2c1 114%
COC(=O)[C@@]1(C)[C@H]2C(=O)N(Cc3ccccc3)C(=O)[C@H]2[C@H]2CN=C(SCC3CC3)N21 45.1%
COc1ccc(-n2c(=O)c3c4c(sc3n3c(=S)[nH]nc23)CCC4)cc1 238%
CCOc1ccc(NC(=O)CN2CCC(n3cnc4cc(F)ccc43)CC2)cc1 93.8%
CO[C@@H](C(=O)N(C)C[C@H]1OCc2ccccc2-c2c(n(C)c3ccccc23)C(=O)N([C@H](C)CO)C[C@H]1C)c1ccccc1 104% [at 21 µM]

Reference: PubChem BioAssay AID720514 (Broad Institute, 2013)
